Data: PubChem BioAssay (Tox21)
Values joined by “and” are separate entries in the source; they are usually repeats but may differ in a detail not shown here. Identical values can stand only once. Results filed as inconclusive are left out. Entries that show only a call come without a potency. Where a structure was tested more than once in an assay, its records may differ in their call. Active and inactive are the calls of the source. Calls come from the whole dose curve.

target: 5-hydroxytryptamine receptor 2A (Homo sapiens) (UniProt P28223); test: 5-hydroxytryptamine receptor 2A (HTR2A) small molecule antagonists, cell-based qHTS assay (AID 1963586); conditions: HTR2A-CHO cells, DOI-induced calcium flux, fluorescence; series mostly up to 61.5 µM; note: nearly all actives have a fitted effect of over 45% in size
Sequence (P28223 whole entry, looked up): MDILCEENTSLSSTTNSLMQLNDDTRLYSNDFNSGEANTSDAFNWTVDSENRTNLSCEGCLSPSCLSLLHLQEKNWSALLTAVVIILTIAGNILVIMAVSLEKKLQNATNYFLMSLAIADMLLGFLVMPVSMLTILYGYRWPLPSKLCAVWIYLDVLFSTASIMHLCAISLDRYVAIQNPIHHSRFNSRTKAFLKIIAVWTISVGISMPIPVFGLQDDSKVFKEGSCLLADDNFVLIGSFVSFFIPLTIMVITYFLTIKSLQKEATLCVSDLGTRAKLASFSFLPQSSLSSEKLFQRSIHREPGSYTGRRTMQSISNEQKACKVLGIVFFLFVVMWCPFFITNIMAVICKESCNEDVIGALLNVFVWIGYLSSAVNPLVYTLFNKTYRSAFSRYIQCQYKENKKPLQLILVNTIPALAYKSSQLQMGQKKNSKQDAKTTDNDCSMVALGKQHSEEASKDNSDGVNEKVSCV
Source text: National Center for Advancing Translational Sciences [NCATS]
Division of Preclinical Innovation [DPI]
U.S. Environmental Protection Agency [EPA]
National Institutes of Environmental Health Sciences [NIEHS]
National Toxicology Program [NTP]
U.S. Food and Drug Administration [FDA]
The HTR2A receptor is a subtype of the 5-HT2 receptor that belongs to the serotonin receptor family and is a G protein-coupled receptor (GPCR). The HTR2A-CHO cell line stably expressing human 5-hydroxytryptamine receptor 2A (HTR2A) can be used for screening antagonists of interactions between 5-HT2 and its ligands. The HTR2A-CHO calcium flux assay is a homogeneous fluorescence-based assay for detecting the intracellular calcium level using FDSS kinetic plate reader system.
Tox21 Assay Protocol Summary:
HTR2A-CHO cells were dispensed at 2000 cells/3uL/well in 1536-well black-clear bottom plates using a Multidrop Dispenser. After the assay plates were incubated at a 37 C/5% CO2 incubator for 18 h, 3 uL of Dye Loading Buffer was transferred to the assay plate by a Flying Reagent Dispenser. The assay plates were incubated at 37 C for 1h. For antagonist mode, 23 nL of compounds dissolved in DMSO, positive controls or DMSO only was transferred to the assay plate by a pin tool. After 5 min incubation at room temperature, 1.5 uL of 4-Iodo-2,5-dimethoxy-alpha-methylbenzeneethanamine hydrochloride (DOI) at 4nM was added to each well. The fluorescence intensity in the plates was measured using FDSS 7000EX kinetic plate reader for 3 min at 1 sec intervals.
Potency is the fitted concentration of half-maximal effect.

| Structure (SMILES) | Potency |
| --- | --- |
| O=S(=O)(c1ccc(Cl)cc1)c1cc(Cl)c(Cl)cc1Cl | inactive |
| O=NN1CCCC1 | inactive |
| COP(=O)(CCC(=O)NCO)OC | inactive |
| O=C(Cc1ccccc1)c1ccccc1 | inactive |
| C=C(C)C(=O)OCC1CO1 (stereo not given) | inactive |
| CCN(CC)c1ccccc1 | inactive |
| O=C(O)CC[N+](=O)[O-] | inactive |
| CCNc1nc(Cl)nc(NCC)n1 | inactive |
| Cc1[nH]c(=O)n(C(C)(C)C)c(=O)c1Cl | inactive |
| Nc1ccccc1C(=O)O | inactive |
| CCC/C=N/O | inactive |
| CCCN(CCC)N=O | inactive |
| O=Cc1ccc(Cl)cc1Cl | inactive |
| Nc1ccc(-c2ccc(N)c(Cl)c2)cc1Cl | 21.2 µM (active) and 17.5 µM (active) and 29.8 µM (active) |
| NNC(N)=S | inactive |
| CCCC1COC(Cn2cncn2)(c2ccc(Cl)cc2Cl)O1 (stereo not given) | inactive |
| C[N+](C)(C)CC(=O)[O-] | inactive |
| C=CC(=O)OC(C)(C)C | inactive |
| CCCCC(CC)C(=O)Cl (stereo not given) | inactive |
| CC(C)Nc1nc(Cl)nc(NC(C)C)n1 | inactive |

| Structure (SMILES) | Potency |
| --- | --- |
| O=S(=O)(O)C(F)(F)C(F)(F)C(F)(F)C(F)(F)C(F)(F)C(F)(F)C(F)(F)C(F)(F)F | inactive |
| COc1nc(C)nc(NC(=O)NS(=O)(=O)c2ccccc2Cl)n1 | inactive |
| N#Cc1ccccn1 | inactive |
| Cn1c(N)nc2c3cccnc3ccc21 | inactive |
| CC(Br)C(=O)O (stereo not given) | inactive |
| CC(C)c1ccc(O)cc1 | inactive |
| CCCCCCCCn1sccc1=O | inactive and 1.11 µM (active) |
| CC(C)(O)C#N | inactive |
| CC(C)=CC1C(C(=O)OCc2cccc(Oc3ccccc3)c2)C1(C)C (stereo not given) | inactive |
| CC[N+](=O)[O-] | inactive |
| N#CC1(N=NC2(C#N)CCCCC2)CCCCC1 | inactive |
| CCOP(=O)(OCC)SCCSCC | inactive |
| C[C@@H]1CN(C2CCC(C#N)(c3ccc(F)cc3)CC2)CC[C@]1(C(=O)O)c1ccccc1 (stereo not given in full) | inactive |
| COC(=O)c1ccccc1C(=O)OC | inactive |
| CCCCn1cc[n+](C)c1C | inactive |
| Nc1cccnc1 | inactive |
| O=[N+]([O-])/C=C/c1ccccc1 | inactive |
| ClCCBr | inactive |
| Cc1ccc(CCl)cc1 | inactive |
| O=C(NCNC(=O)NC1C(=O)NC(=O)N1CO)NC1C(=O)NC(=O)N1CO (stereo not given) | inactive |
